In paper PMC8384837, “Expanding the binding specificity for RNA recognition by a PUF domain” one finds binding signal data, which are given here for nine sequences.

What all share (experiment): yeast three-hybrid, YBZ-1, SC-Leu-His + 0.5 mM 3-AT, 4 days
What all share (details): tags: N-Gal4 AD-HA kept; label: inside an RPR1-promoter hybrid RNA with tandem MS2 sites; ssRNA

In one test the target is PUM1 PUF domain R2-MWG (Homo sapiens, UniProt Q14671 828-1176, N899M;Y900W;Q903G). Summed up:
(§1)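 The interaction score is the log change in how often each variant appears, from input to selection. Frequencies came from PCR-amplified, Illumina-sequenced repeat regions of Pumilio-1 PUF domain libraries grown in strain YBZ-1 (LexA–MS2 coat fusion, HIS3 reporter) alongside matching RNA elements. Input plates were SC-Leu and selection plates were SC-Leu-His + 0.5 mM 3-AT, each for four days, and the log2 calculation used a pseudocount of 1 where a variant was absent.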

A further test deals with PUM1 PUF domain R2-SWF (Homo sapiens, UniProt Q14671 828-1176, N899S;Y900W;Q903F). Put shortly:
as §1

The next test concerns the target PUM1 PUF domain R5-NGR (Homo sapiens, UniProt Q14671 828-1176, C1007N;R1008G;Q1011R). Summed up: as §1
The next test has as its target PUM1 PUF domain R5-LHI (Homo sapiens, UniProt Q14671 828-1176, C1007L;R1008H;Q1011I). Put shortly:
as §1

For another test, the target named is PUM1 PUF domain R5-RGS (Homo sapiens, UniProt Q14671 828-1176, C1007R;R1008G;Q1011S). Put shortly: as §1
The next test concerns the target PUM1 PUF domain R5-KSV (Homo sapiens, UniProt Q14671 828-1176, C1007K;R1008S;Q1011V). Summed up:
as §1

A further test deals with PUM1 PUF domain R4-AHV (Homo sapiens, UniProt Q14671 828-1176, N971A;Q975V). Put shortly: as §1
A further test addresses PUM1 PUF domain R4-PYF (Homo sapiens, UniProt Q14671 828-1176, N971P;H972Y;Q975F). Summed up:
as §1

The target in the next test is PUM1 PUF domain R4-WAV (Homo sapiens, UniProt Q14671 828-1176, N971W;H972A;Q975V). Put shortly:
as §1

The target in the next test is PUM1 PUF domain R5-RYP (Homo sapiens, UniProt Q14671 828-1176, C1007R;R1008Y;Q1011P). Summed up: as §1
The target in another test is PUM1 PUF domain R4-APT (Homo sapiens, UniProt Q14671 828-1176, N971A;H972P;Q975T). Put shortly:
as §1

The target of another test is PUM1 PUF domain R8-QFQ (Homo sapiens, UniProt Q14671 828-1176, N1122Q;Y1123F). Put shortly: as §1
In another test the target is PUM1 PUF domain R4-DHC (Homo sapiens, UniProt Q14671 828-1176, N971D;Q975C). Put shortly:
as §1

For another test, the target named is T1, PUM1 PUF domain R6-LYS (Homo sapiens, UniProt Q14671 828-1176, N1043L;Q1047S).
T1 sequence: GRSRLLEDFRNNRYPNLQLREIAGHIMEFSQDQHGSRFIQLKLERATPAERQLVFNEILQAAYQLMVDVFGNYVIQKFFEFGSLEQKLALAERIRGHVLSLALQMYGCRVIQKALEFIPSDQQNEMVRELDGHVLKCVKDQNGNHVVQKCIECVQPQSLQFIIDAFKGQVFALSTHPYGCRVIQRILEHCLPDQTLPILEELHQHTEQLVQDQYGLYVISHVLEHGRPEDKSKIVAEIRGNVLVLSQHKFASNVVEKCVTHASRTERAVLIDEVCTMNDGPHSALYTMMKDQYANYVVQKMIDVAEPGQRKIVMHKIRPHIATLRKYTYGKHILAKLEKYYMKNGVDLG
Put shortly: as §1

For a further test, the target named is PUM1 PUF domain R3-TWW (Homo sapiens, UniProt Q14671 828-1176, C935T;R936W;Q939W). Summed up: as §1
A further test concerns the target PUM1 PUF domain R4-VNN (Homo sapiens, UniProt Q14671 828-1176, N971V;H972N;Q975N). Summed up:
as §1

For another test, the target named is PUM1 PUF domain R3-MRW (Homo sapiens, UniProt Q14671 828-1176, C935M;Q939W). Put shortly:
as §1

A further test has as its target PUM1 PUF domain R3-ATE (Homo sapiens, UniProt Q14671 828-1176, C935A;R936T;Q939E). Put shortly:
as §1

The target in another test is PUM1 PUF domain R3-RSR (Homo sapiens, UniProt Q14671 828-1176, C935R;R936S;Q939R). Put shortly: as §1
In the next test the target is PUM1 PUF domain R3-RRC (Homo sapiens, UniProt Q14671 828-1176, C935R;Q939C). Summed up:
as §1

Sequence of PUM1 PUF domain R4-WAV (Q14671 828-1176 N971W/H972A/Q975V): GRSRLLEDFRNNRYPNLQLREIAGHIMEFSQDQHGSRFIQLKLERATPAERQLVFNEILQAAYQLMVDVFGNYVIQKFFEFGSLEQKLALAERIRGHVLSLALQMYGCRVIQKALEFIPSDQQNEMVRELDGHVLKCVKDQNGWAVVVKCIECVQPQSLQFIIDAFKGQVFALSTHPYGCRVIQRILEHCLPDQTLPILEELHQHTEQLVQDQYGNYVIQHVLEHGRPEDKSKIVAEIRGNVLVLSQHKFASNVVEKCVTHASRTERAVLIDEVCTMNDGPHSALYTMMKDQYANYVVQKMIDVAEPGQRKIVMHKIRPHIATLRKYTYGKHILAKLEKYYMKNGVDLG

In the case of “GGCUAGAACUAGUGGAUCCCCCGGCGCCCGGCGGCUCGAGCCCGGGUAAGUGUAAAAAGUCUGCAUGCCGCCGGGCGCCAUGCCUGCAGGUCGACUCUAGAAAACAUG”, the results for the binding signal in the test with PUM1 PUF domain R2-MWG and with PUM1 PUF domain R2-SWF were 1.87 log2 enrichment (interaction score) and 2.22 log2 enrichment (interaction score), respectively.

With “GGCUAGAACUAGUGGAUCCCCCGGCGCCCGGCGGCUCGAGCCCGGGUAAGUGUCAAUAGUCUGCAUGCCGCCGGGCGCCAUGCCUGCAGGUCGACUCUAGAAAACAUG”, the binding signal with PUM1 PUF domain R5-NGR is 2.58 log2 enrichment (interaction score); with PUM1 PUF domain R5-LHI, 0.32 log2 enrichment (interaction score); with PUM1 PUF domain R5-RGS, 2.45 log2 enrichment (interaction score); with PUM1 PUF domain R5-KSV, 3.48 log2 enrichment (interaction score).

For the sequence “GGCUAGAACUAGUGGAUCCCCCGGCGCCCGGCGGCUCGAGCCCGGGUAAGUGUAAAUAGUCUGCAUGCCGCCGGGCGCCAUGCCUGCAGGUCGACUCUAGAAAACAUG”, the binding signal was 4.52 log2 enrichment (interaction score) in the test with PUM1 PUF domain R4-AHV; 7.96 log2 enrichment (interaction score) with PUM1 PUF domain R4-PYF; 2.33 log2 enrichment (interaction score) with PUM1 PUF domain R4-WAV; 2.37 log2 enrichment (interaction score) with PUM1 PUF domain R5-RYP; 1.61 log2 enrichment (interaction score) in the test with PUM1 PUF domain R2-SWF; 4.02 log2 enrichment (interaction score) with PUM1 PUF domain R4-APT. Besides, the binding signal with PUM1 PUF domain R8-QFQ is 2.91 log2 enrichment (interaction score); with PUM1 PUF domain R4-DHC, 3.99 log2 enrichment (interaction score); with PUM1 PUF domain R6-LYS it was 4.98 log2 enrichment (interaction score); in the test with PUM1 PUF domain R3-TWW, 3.61 log2 enrichment (interaction score).

On to “GGCUAGAACUAGUGGAUCCCCCGGCGCCCGGCGGCUCGAGCCCGGGUAAGUGUUAAUAGUCUGCAUGCCGCCGGGCGCCAUGCCUGCAGGUCGACUCUAGAAAACAUG”, for which the binding signal was 3.78 log2 enrichment (interaction score) in the test with PUM1 PUF domain R5-LHI, 2.13 log2 enrichment (interaction score) in the test with PUM1 PUF domain R5-RGS and 2.74 log2 enrichment (interaction score) in the test with PUM1 PUF domain R5-KSV.

On to “GGCUAGAACUAGUGGAUCCCCCGGCGCCCGGCGGCUCGAGCCCGGGUAAGUGUACAUAGUCUGCAUGCCGCCGGGCGCCAUGCCUGCAGGUCGACUCUAGAAAACAUG”, for which the figures for the binding signal with PUM1 PUF domain R4-WAV and with PUM1 PUF domain R4-DHC were 2.23 log2 enrichment (interaction score) and 4.45 log2 enrichment (interaction score), respectively.

With “GGCUAGAACUAGUGGAUCCCCCGGCGCCCGGCGGCUCGAGCCCGGGUAAGUGUAUAUAGUCUGCAUGCCGCCGGGCGCCAUGCCUGCAGGUCGACUCUAGAAAACAUG”, the binding signal was 5.71 log2 enrichment (interaction score) with PUM1 PUF domain R4-WAV, 2.95 log2 enrichment (interaction score) with PUM1 PUF domain R4-APT, 3.82 log2 enrichment (interaction score) in the test with PUM1 PUF domain R4-VNN and 6.39 log2 enrichment (interaction score) with PUM1 PUF domain R4-DHC.

For the sequence “GGCUAGAACUAGUGGAUCCCCCGGCGCCCGGCGGCUCGAGCCCGGGUAAGUGUAAGUAGUCUGCAUGCCGCCGGGCGCCAUGCCUGCAGGUCGACUCUAGAAAACAUG”, the results for the binding signal with PUM1 PUF domain R3-MRW and with PUM1 PUF domain R3-ATE were 5.09 log2 enrichment (interaction score) and 3.33 log2 enrichment (interaction score), respectively.

For the sequence “GGCUAGAACUAGUGGAUCCCCCGGCGCCCGGCGGCUCGAGCCCGGGUAAGUGUAAUUAGUCUGCAUGCCGCCGGGCGCCAUGCCUGCAGGUCGACUCUAGAAAACAUG”, the binding signal is 3.41 log2 enrichment (interaction score) with PUM1 PUF domain R3-RSR, 2.07 log2 enrichment (interaction score) in the test with PUM1 PUF domain R3-MRW, 3.79 log2 enrichment (interaction score) with PUM1 PUF domain R3-RRC and 1.77 log2 enrichment (interaction score) in the test with PUM1 PUF domain R3-TWW.

As to “GGCUAGAACUAGUGGAUCCCCCGGCGCCCGGCGGCUCGAGCCCGGGUAAGUGUAAAGAGUCUGCAUGCCGCCGGGCGCCAUGCCUGCAGGUCGACUCUAGAAAACAUG”, in the test with PUM1 PUF domain R2-MWG, the binding signal is 3.95 log2 enrichment (interaction score).
